Consider 15 compounds from the supplement of paper PMC6522484.

Assay [1] has as its system DLD1. Kind of assay: cell viability (CellTiter-Glo) relative to plate median (fraction of plate median); higher = more viable cells. The following applies: 5 µM; treatment time 24 h; reporter: 7TFP. In outline:
(§1)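 Two independent replicates were averaged for each reported value. Library compounds were applied at a final 5 µM for 24 h to colorectal cancer cell lines stably expressing lentiviral TCF/Wnt firefly luciferase reporters. Firefly luciferase or CellTiterGlo luminescence from each well was normalised to the plate median.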
Background: In ATP-based viability assays light output follows the ATP content of the culture.

A further assay has as its system HCT116. The assay is described as above. The following applies: 5 µM; treatment time 24 h; reporter: TCF4/Wnt. In outline: as §1
The test system of assay [2] is SW480. The assay is described as above. The following applies: 5 µM; treatment time 24 h; reporter: 7TFP. The essentials: as §1
The subject of assay [3] is DLD1. Kind of assay: TCF/Wnt firefly luciferase reporter signal relative to plate median (fraction of plate median); higher = higher Wnt reporter signal. The following applies: 5 µM; treatment time 24 h; reporter: 7TFP. The essentials:
as §1
A general note: A reporter such as luciferase makes a cellular process visible.

Assay [4] has as its system SW480. The description is as above. To be noted: 5 µM; treatment time 24 h; reporter: 7TFP. The essentials: as §1

± gives the standard deviation of the averaged measurements.

As for `CC[C@H]1OC(=O)[C@H](C)[C@@H](O[C@H]2C[C@@](C)(OC)[C@@H](O)[C@H](C)O2)[C@H](C)[C@@H](O[C@@H]2O[C@H](C)C[C@H](N(C)C)[C@H]2O)[C@](C)(O)C[C@@H](C)/C(=N\OCOCCOC)[C@H](C)[C@@H](O)[C@]1(C)O`, the cell viability worked out at 1.03 ± 0.079 in the assay with DLD1 [1], 1.12 ± 0.26 with HCT116 and 1.12 ± 0.057 with SW480 [2]. For the same compound, the figures for the “TCF/Wnt firefly luciferase reporter signal” value in the assay with DLD1 [3] and in the assay on SW480 [4] were 0.907 ± 0.13 and 1.03 ± 0.05, respectively.

As for `O=c1cc(-c2ccc(O)cc2)oc2ccc(O)cc12`, the values for the cell viability with DLD1 [1], in the assay on HCT116 and in the assay with SW480 [2] were 1.11 ± 0.11, 1.1 ± 0.099 and 1.035 ± 0.0071, respectively. Moreover, the “TCF/Wnt firefly luciferase reporter signal” value was 1.03 ± 0.11 with DLD1 [3] and 1.125 ± 0.0071 with SW480 [4].

Turning to `C=CC(C1=CC(=O)C(OC)=CC1=O)c1ccc(O)cc1` (stereo not given), the results for the cell viability with DLD1 [1], in the assay with HCT116 and with SW480 [2] were 1.01, 1.1 ± 0.021 and 1.02, respectively. The figures for the “TCF/Wnt firefly luciferase reporter signal” value in the assay on DLD1 [3] and in the assay on SW480 [4] were 0.879 ± 0.0028 and 0.877 ± 0.12, respectively.

With `Cc1cc(C(C)(C)C)cc(C)c1CC1=NCCN1`, the cell viability in the assay on DLD1 [1] was 1.095 ± 0.0071; with HCT116 it was 1.06 ± 0.035; in the assay on SW480 [2], 1.07 ± 0.057. For the same compound, the “TCF/Wnt firefly luciferase reporter signal” value was determined as 0.9565 ± 0.0064 in the assay on DLD1 [3] and 0.991 ± 0.098 in the assay on SW480 [4].

Regarding `C[C@]12CCC[C@H](O1)c1c(cc3c(c1O)C(=O)c1c(O)cc(O)cc1C3=O)O2` [Averufin (Isoform B, Compound ID 7395)], the cell viability in the assay on DLD1 [1] came out at 1.09 ± 0.14; with HCT116, 1.01 ± 0.014; in the assay with SW480 [2] it was 1.03 ± 0.054. Moreover, the “TCF/Wnt firefly luciferase reporter signal” value came to 1.02 ± 0.035 in the assay on DLD1 [3] and 0.942 ± 0.14 in the assay with SW480 [4].

Regarding `CN(C)CCC=C1c2ccccc2C=Cc2ccccc21`, the values for the cell viability in the assay with DLD1 [1], with HCT116 and in the assay on SW480 [2] were 1.02 ± 0.034, 0.998 ± 0.046 and 1.035 ± 0.0071, respectively. Further, the “TCF/Wnt firefly luciferase reporter signal” value with DLD1 [3] was found to be 0.991 ± 0.042; in the assay on SW480 [4], 0.969 ± 0.0085.

`CC(=O)O[C@@H]1C[C@H]2C(C)(C)[C@@H](O)CC[C@]2(C)[C@H]2CC[C@@]3(C)[C@H](c4ccoc4)OC(=O)[C@H]4O[C@]43[C@@]21C` [beta-DIHYDROGEDUNOL]: the figures for the cell viability in the assay on DLD1 [1], in the assay on HCT116 and in the assay on SW480 [2] were 0.978 ± 0.028, 1.08 ± 0.078 and 0.984 ± 0.021, respectively. The “TCF/Wnt firefly luciferase reporter signal” value in the assay on DLD1 [3] stood at 1.02 ± 0.035; with SW480 [4], 1.12 ± 0.085.

As to `CC(=O)NO`, the cell viability was found to be 1.035 ± 0.0071 in the assay on DLD1 [1], 0.999 ± 0.059 in the assay on HCT116 and 1.05 ± 0.057 in the assay with SW480 [2]. Further, the results for the “TCF/Wnt firefly luciferase reporter signal” value in the assay with DLD1 [3] and in the assay on SW480 [4] were 1.155 ± 0.0071 and 1.075 ± 0.0071, respectively.

For the compound `Cc1cc(=O)c2c(O)cc(O)c(C)c2o1`, the cell viability in the assay with DLD1 [1] was 0.906 ± 0.061; with HCT116 it was 0.873 ± 0.034; in the assay with SW480 [2], 0.9105 ± 0.0035. In addition, the “TCF/Wnt firefly luciferase reporter signal” value was determined as 1.25 ± 0.26 in the assay with DLD1 [3] and 1.02 ± 0.039 in the assay on SW480 [4].

Consider `Cc1cc(NS(=O)(=O)c2ccc(N)cc2)no1`, for which the figures for the cell viability with DLD1 [1], in the assay on HCT116 and in the assay on SW480 [2] were 1.035 ± 0.0071, 1.15 ± 0.035 and 1.01, respectively. Further, the “TCF/Wnt firefly luciferase reporter signal” value in the assay with DLD1 [3] was determined as 1.09 ± 0.11; in the assay on SW480 [4] it was 0.988 ± 0.032.

For the compound `O=C1OC(c2ccc(O)cc2)(c2ccc(O)cc2)c2ccccc21`, the cell viability amounted to 1.01 ± 0.12 in the assay with DLD1 [1], 1.03 ± 0.12 with HCT116 and 1.025 ± 0.0071 in the assay on SW480 [2]. In addition, the “TCF/Wnt firefly luciferase reporter signal” value in the assay on DLD1 [3] turned out to be 0.981 ± 0.069; with SW480 [4] it was 1.04 ± 0.057.

In the case of `C#CCCCCCCCCCCCC(O)CC(O)CO.C=CCCCCCCCCCCCC(O)CC(O)CO` (stereo not given), the cell viability in the assay with DLD1 [1] worked out at 1.015 ± 0.0071; in the assay with HCT116, 0.974 ± 0.0099; in the assay with SW480 [2], 1.01 ± 0.051. The “TCF/Wnt firefly luciferase reporter signal” value in the assay on DLD1 [3] came to 1.05 ± 0.18; in the assay on SW480 [4], 0.974 ± 0.11.

For the compound `O=C(c1ccccc1)c1ccc2n1CCC2C(=O)O` (stereo not given), the cell viability in the assay on DLD1 [1] worked out at 1.03 ± 0.095; with HCT116, 0.929 ± 0.16; in the assay on SW480 [2], 1 ± 0.023. Besides, the “TCF/Wnt firefly luciferase reporter signal” value in the assay on DLD1 [3] was determined as 0.911 ± 0.066; in the assay on SW480 [4] it was 0.924 ± 0.021.

Take `CCN(CC)CCOC(=O)c1ccc(N)cc1`: the figures for the cell viability in the assay on DLD1 [1], with HCT116 and with SW480 [2] were 1.01 ± 0.12, 1.05 ± 0.028 and 1.03 ± 0.021, respectively. Further, the “TCF/Wnt firefly luciferase reporter signal” value was found to be 1.09 ± 0.092 in the assay on DLD1 [3] and 1.06 ± 0.014 with SW480 [4].

As to `C#CCCCCCCCCCCCC(O)CC(O)COC(C)=O` (stereo not given), the figures for the cell viability in the assay on DLD1 [1], in the assay with HCT116 and in the assay with SW480 [2] were 1.02 ± 0.021, 1.05 ± 0.089 and 1.06 ± 0.014, respectively. Further, the results for the “TCF/Wnt firefly luciferase reporter signal” value in the assay on DLD1 [3] and in the assay with SW480 [4] were 1.08 ± 0.12 and 0.941 ± 0.098, respectively.
